Test results as given in PubChem BioAssay (NCATS).
Inconclusive results are not listed. Where a call stands in place of a potency, no number is given. A number with no mark means an inactive call. Active and inactive are the calls of the source. Calls come from the whole dose curve; as a rule, active = well fitted curve in the direction sought with a large enough effect; inconclusive = small, poorly fitted or top-dose-only effect, or another doubt; inactive = no such curve, though single readings can be large; an effect the other way counts as inactive or inconclusive.

Assays:
[1] = target: Ubiquitin carboxyl-terminal hydrolase 1 (Homo sapiens) (UniProt O94782); assay: Inhibitors of USP1/UAF1: Pilot qHTS (AID 504865); note: nearly all actives have a fitted effect of over 35% in size; note: potency is the fitted concentration of half-maximal effect
Sequence of Ubiquitin carboxyl-terminal hydrolase 1 (Homo sapiens) (O94782 whole entry, looked up): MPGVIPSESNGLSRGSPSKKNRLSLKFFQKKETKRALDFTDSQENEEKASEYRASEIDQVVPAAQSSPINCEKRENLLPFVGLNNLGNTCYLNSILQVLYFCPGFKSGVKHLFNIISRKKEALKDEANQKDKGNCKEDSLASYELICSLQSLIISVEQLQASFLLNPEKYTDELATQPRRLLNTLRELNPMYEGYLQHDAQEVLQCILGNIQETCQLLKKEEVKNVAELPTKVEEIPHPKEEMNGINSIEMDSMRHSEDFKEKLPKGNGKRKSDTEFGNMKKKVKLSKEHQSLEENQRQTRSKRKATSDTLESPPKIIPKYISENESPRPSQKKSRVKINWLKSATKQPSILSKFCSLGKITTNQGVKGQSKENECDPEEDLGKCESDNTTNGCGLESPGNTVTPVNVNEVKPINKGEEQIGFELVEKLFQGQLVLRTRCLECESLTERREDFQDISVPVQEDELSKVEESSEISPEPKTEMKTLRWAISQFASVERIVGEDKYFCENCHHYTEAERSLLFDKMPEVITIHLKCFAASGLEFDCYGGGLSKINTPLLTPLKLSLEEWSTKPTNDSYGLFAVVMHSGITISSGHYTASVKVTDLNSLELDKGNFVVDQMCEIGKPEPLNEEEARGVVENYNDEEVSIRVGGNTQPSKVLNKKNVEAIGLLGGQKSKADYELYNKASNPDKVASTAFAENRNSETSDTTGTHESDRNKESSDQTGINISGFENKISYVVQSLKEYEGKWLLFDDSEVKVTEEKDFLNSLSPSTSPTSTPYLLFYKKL
Summary of the method: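 Deubiquitinase activity followed as kinetic rhodamine fluorescence release from 150 nM Ub-Rho. 1 nM USP1/UAF1 with compound, after 15 min room-temperature preincubation, in HEPES pH 7.8 buffer containing TCEP, EDTA, BSA and Tween-20.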

[2] = target: ATP-dependent 6-phosphofructokinase (Trypanosoma brucei brucei) (UniProt O15648); assay: qHTS Assay to Find Inhibitors of T. brucei phosphofructokinase: hit validation (AID 492961);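 note: luminescence reports ADP formed as PFK phosphorylates fructose-6-phosphate with ATP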
Sequence of ATP-dependent 6-phosphofructokinase (Trypanosoma brucei brucei) (O15648 whole entry, looked up): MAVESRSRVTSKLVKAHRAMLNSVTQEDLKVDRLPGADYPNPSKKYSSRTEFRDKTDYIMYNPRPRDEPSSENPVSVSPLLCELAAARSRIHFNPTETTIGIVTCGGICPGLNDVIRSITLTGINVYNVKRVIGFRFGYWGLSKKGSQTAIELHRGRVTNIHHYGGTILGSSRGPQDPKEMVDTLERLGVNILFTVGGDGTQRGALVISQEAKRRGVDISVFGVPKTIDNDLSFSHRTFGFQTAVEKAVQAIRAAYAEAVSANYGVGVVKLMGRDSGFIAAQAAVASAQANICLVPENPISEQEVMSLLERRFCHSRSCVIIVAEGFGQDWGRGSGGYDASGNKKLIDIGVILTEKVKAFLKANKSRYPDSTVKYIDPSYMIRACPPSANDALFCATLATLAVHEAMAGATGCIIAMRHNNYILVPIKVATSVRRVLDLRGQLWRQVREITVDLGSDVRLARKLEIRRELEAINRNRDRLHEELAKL
Summary of the method: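 Compounds titrated; %activity normalized to 0x and 1x enzyme controls, curve-fitted. Readout: ADP-Glo luminescence after 45 min room-temperature reaction of 1.25 nM PFK, 0.1 mM ATP, 0.5 mM F6P, pH 8.0.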

[3] = target: Luciferin 4-monooxygenase (Photinus pyralis) (UniProt P08659); assay: Biochemical firefly luciferase enzyme assay for NPC (AID 624030);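 note: purified P. pyralis luciferase at 10 nM with luciferin and ATP substrate; nearly all actives have a fitted effect of over 70% in size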
Sequence of Luciferin 4-monooxygenase (Photinus pyralis) (P08659 whole entry, looked up): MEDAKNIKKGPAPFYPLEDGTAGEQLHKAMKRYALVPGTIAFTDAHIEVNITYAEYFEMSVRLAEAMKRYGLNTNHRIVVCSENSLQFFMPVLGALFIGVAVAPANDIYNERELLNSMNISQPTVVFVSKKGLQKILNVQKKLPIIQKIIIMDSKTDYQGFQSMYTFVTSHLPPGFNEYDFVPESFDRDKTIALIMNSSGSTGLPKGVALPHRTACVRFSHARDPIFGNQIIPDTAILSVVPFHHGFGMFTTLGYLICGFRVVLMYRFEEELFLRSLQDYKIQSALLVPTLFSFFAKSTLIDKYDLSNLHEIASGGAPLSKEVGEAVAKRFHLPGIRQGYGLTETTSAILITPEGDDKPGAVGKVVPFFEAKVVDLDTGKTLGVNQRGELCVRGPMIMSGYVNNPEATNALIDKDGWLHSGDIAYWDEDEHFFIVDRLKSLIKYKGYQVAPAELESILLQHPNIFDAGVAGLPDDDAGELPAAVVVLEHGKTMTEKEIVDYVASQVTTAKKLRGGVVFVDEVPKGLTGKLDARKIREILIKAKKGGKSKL
Summary of the method: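 Purified P. pyralis luciferase at 10 nM in 50 mM Tris Acetate (final), luminescence read within 5 minutes of enzyme addition to compounds. Activity normalised to PTC124 versus DMSO; concentration-response curves classed by r2, magnitude and activity.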

[4] = qHTS profiling for inhibitors of Plasmodium falciparum proliferation (AID 504749); note: nearly all actives have a fitted effect of over 60% in size; note: potency is the fitted concentration of half-maximal effect; conditions: P. falciparum in erythrocytes, SYBR Green DNA, 72 h, at 28.7 µM (top of the series)
Summary of the method: (§1)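 Each compound contacts P. falciparum-infected red blood cells for 72 h at 37 C; lysis buffer (Tris, EDTA, saponin, Triton X, SYBR Green I) is added and fluorescence measured next morning; values normalized to controls.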

ATS189 = assay: as above; conditions: P. falciparum in erythrocytes, SYBR Green DNA, 72 h; series mostly up to 28.7 µM
Summary of the method: as §1

C2A = assay: as above; conditions: P. falciparum in erythrocytes, SYBR Green DNA, 72 h; series mostly up to 28.7 µM
Summary of the method: as §1

CP191 = assay: as above; conditions: P. falciparum in erythrocytes, SYBR Green DNA, 72 h; series mostly up to 28.7 µM
Summary of the method: as §1

CP192 = assay: as above; conditions: P. falciparum in erythrocytes, SYBR Green DNA, 72 h; series mostly up to 28.7 µM
Summary of the method: as §1

CP201 = assay: as above; conditions: P. falciparum in erythrocytes, SYBR Green DNA, 72 h; series mostly up to 28.7 µM
Summary of the method: as §1

CP215 = assay: as above; conditions: P. falciparum in erythrocytes, SYBR Green DNA, 72 h; series mostly up to 28.7 µM
Summary of the method: as §1

CP237 = assay: as above; conditions: P. falciparum in erythrocytes, SYBR Green DNA, 72 h; series mostly up to 28.7 µM
Summary of the method: as §1

CP238 = assay: as above; conditions: P. falciparum in erythrocytes, SYBR Green DNA, 72 h; series mostly up to 28.7 µM
Summary of the method: as §1

CP268 = assay: as above; conditions: P. falciparum in erythrocytes, SYBR Green DNA, 72 h; series mostly up to 28.7 µM
Summary of the method: as §1

CP269 = assay: as above; conditions: P. falciparum in erythrocytes, SYBR Green DNA, 72 h; series mostly up to 28.7 µM
Summary of the method: as §1

CP286 = assay: as above; conditions: P. falciparum in erythrocytes, SYBR Green DNA, 72 h; series mostly up to 28.7 µM
Summary of the method: as §1

CP325 = assay: as above; conditions: P. falciparum in erythrocytes, SYBR Green DNA, 72 h; series mostly up to 28.7 µM
Summary of the method: as §1

CP329 = assay: as above; conditions: P. falciparum in erythrocytes, SYBR Green DNA, 72 h; series mostly up to 28.7 µM
Summary of the method: as §1

FAB9 = assay: as above; conditions: P. falciparum in erythrocytes, SYBR Green DNA, 72 h; series mostly up to 28.7 µM
Summary of the method: as §1

JCK = assay: as above; conditions: P. falciparum in erythrocytes, SYBR Green DNA, 72 h; series mostly up to 28.7 µM
Summary of the method: as §1

PC49 = assay: as above; conditions: P. falciparum in erythrocytes, SYBR Green DNA, 72 h; series mostly up to 28.7 µM
Summary of the method: as §1

With `CN1[C@@H]2CC(OC(=O)[C@@H](CO)c3ccccc3)C[C@@H]1[C@H]1O[C@H]12` (stereo partly drawn) the Potency [1] was “inactive”.

For `CC[C@@H]1CN2CCc3cc(OC)c(OC)cc3[C@H]2C[C@@H]1C[C@H]1NCCc2cc(OC)c(OC)cc21`, the Potency [1] was “inactive”.

In the case of `NCC1O[C@@H](O[C@H]2C(O)C(O[C@@H]3C(O[C@H]4OC(CO)C(O)C(O)C4N)C(N)CC(N)[C@H]3O)O[C@@H]2CO)C(N)C(O)C1O` (stereo partly drawn), the Potency [1] is reported as “inactive”.

With `CN1C[C@@H](C(=O)N[C@@]2(C)O[C@]3(O)C4CCCN4C(=O)[C@@H](Cc4ccccc4)N3C2=O)C=C2c3cccc4[nH]cc(c34)C[C@@H]21` (stereo partly drawn) the Potency [1] was 50.1 µM (active).

For `C[N+]12CCC(CC1)[C@@H](OC(=O)C(O)(c1ccccc1)c1ccccc1)C2`, the Potency [1] was “inactive”.

With `COc1ccc2c(c1)CCC1[C@@H]2CCC2(C)[C@@H](NCCCCCCN3C(=O)C=CC3=O)CC[C@@H]12` (stereo partly drawn) the Potency [1] was “inactive”.

For `CC[C@@H]1CN2CCc3cc(OC)c(OC)cc3[C@@H]2C[C@@H]1C[C@H]1NCCc2cc(OC)c(OC)cc21`, the Potency [1] was “inactive”.

With `CN(C)[C@@H](Cc1ccccc1)c1ccccc1` the outcome [2] was “inactive”, the Potency [1] was “inactive” and the Potency [3] was “inactive”. For the same compound, the activity, negative = inhibition ([4]; parasite line A) was 6.12%, the activity, negative = inhibition ([4]; parasite line B) was 4.62% and the Potency (ATS189) was “inactive”. The Potency (C2A) was “inactive”, the Potency (CP191) was “inactive” and the Potency (CP192) was “inactive”. For the same compound, the Potency (CP201) was “inactive”, the Potency (CP215) was “inactive” and the Potency (CP237) was 8.91 µM (active). The Potency (CP238) was “inactive”, the Potency (CP268) was “inactive” and the Potency (CP269) was “inactive”. The Potency (CP286) was “inactive”, the Potency (CP325) was “inactive” and the Potency (CP329) was “inactive”. The Potency (FAB9) was “inactive”, the Potency (JCK) was “inactive” and the Potency (PC49) was “inactive”.

With `C=C1CC2C(CC[C@]3(C)C(=O)CCC23)[C@]2(C)C=CC(=O)C=C12` (stereo partly drawn) the outcome [2] was “inactive”, the Potency [1] was “inactive” and the Potency [3] was “inactive”. For the same compound, the activity, negative = inhibition ([4]; parasite line B) was 0.0393%, the Potency (ATS189) was “inactive” and the Potency (C2A) was “inactive”. The Potency (CP191) was “inactive”, the Potency (CP192) was “inactive” and the Potency (CP201) was “inactive”. For the same compound, the Potency (CP215) was “inactive”, the Potency (CP237) was “inactive” and the Potency (CP238) was “inactive”. For the same compound, the Potency (CP268) was “inactive”, the Potency (CP269) was “inactive” and the Potency (CP286) was “inactive”. The Potency (CP325) was “inactive”, the Potency (CP329) was “inactive” and the Potency (FAB9) was “inactive”. The Potency (JCK) was “inactive” and the Potency (PC49) was “inactive”.

In the case of `Cc1cc2nc3c(=O)[nH]c(=O)nc-3n(C[C@H](O)[C@H](O)[C@H](O)COP(=O)(O)OP(=O)(O)OC[C@H]3O[C@@H](n4cnc5c(N)ncnc54)[C@H](O)[C@@H]3O)c2cc1C`, the Potency [1] is reported as 50.1 µM (active).

With `NC(Cc1ccc(Oc2cc(I)c(O)c(I)c2)c(I)c1)C(=O)O` (stereo not drawn) the Potency [1] was 79.4 µM (active), the activity, negative = inhibition ([4]; parasite line A) was 8.09% and the activity, negative = inhibition ([4]; parasite line B) was -0.518%. For the same compound, the Potency (ATS189) was “inactive”, the Potency (C2A) was “inactive” and the Potency (CP191) was “inactive”. The Potency (CP192) was “inactive”, the Potency (CP201) was “inactive” and the Potency (CP215) was “inactive”. The Potency (CP237) was “inactive”, the Potency (CP238) was “inactive” and the Potency (CP268) was “inactive”. The Potency (CP269) was “inactive”, the Potency (CP286) was “inactive” and the Potency (CP325) was “inactive”. The Potency (CP329) was “inactive”, the Potency (FAB9) was “inactive” and the Potency (JCK) was “inactive”. For the same compound, the Potency (PC49) was “inactive”.
